# Measured values taken from PubChem BioAssay AID624483 (NMMLSC, 2012).
# Screen size: about 360,000 compounds; about 11,000 (3.1%) were called active. Not shown: some 2% with an inconclusive outcome. Cut-off read from the data, not from the text of the source: active = fluorescence intensity above about 16000; inconclusive = no clear call, values can overlap the other calls; inactive = below that. Many of the other results were omitted from the sample, so actives are more common in it than they were.
# Assay: counter-screen for toxin protease inhibitors: compound fluorescence, primary screen, artefact control for toxin protease inhibitor project, biochemical, multiplex microsphere, HTS (AID 624483)
# Details: compound autofluorescence counterscreen, microsphere flow cytometry; active compounds read high
row,Compound,fluorescence intensity
1,Cc1ccc(CNC(=O)c2ccc3c(c2)S(=O)(=O)c2ccccc2C3=O)cc1,3750 (inactive)
2,CS(=O)(=O)N1CCN(C(=O)c2cc3ccccc3oc2=O)CC1,20900 (active)
3,Cc1c(C#N)c2ncn(CC#N)c(=O)c2n1-c1ccccc1,2670 (inactive)
4,O=C(/C=C\NCC(=O)c1ccccc1)c1ccccc1,21800 (active)
5,CCOC(=O)C1C(=O)C=C(c2ccc(OC)cc2)CC1c1ccco1 (centres undefined),2300 (inactive)
6,O=C(N1CCCCC1)N1CCN(C(=O)N2CCCCC2)CC1,3210 (inactive)
7,CC(=O)N(O)CCCCCNC(=O)CCC(=O)N(O)CCCCCNC(=O)CCC(=O)N(O)CCCCCNC(=O)CCC(=O)O,3470 (inactive)
8,Cc1ccc(N=Cc2c(O)n(-c3nccs3)c(=O)c3ccccc23)c(C)c1,2410 (inactive)
9,Fc1cccc(Cc2c(-c3cccc(Cl)c3)nc3ccc(Br)cn23)c1,19700 (active)
10,COc1ccccc1C(=O)Nc1ccc(Nc2ccccc2)cc1,4350 (inactive)
11,COc1ccc(-n2c(C)cc(C(=O)COC(=O)c3cc(OC)c(OC)cc3NC(=O)c3cccs3)c2C)cc1,2450 (inactive)
12,CN(Cc1cn(Cc2ccc(C(F)(F)F)cc2)nn1)C1CN(Cc2cn(Cc3ccc(C(F)(F)F)cc3)nn2)S(=O)(=O)C1 (centres undefined),5810 (inactive)
13,CN1CCN(C(=O)c2ccc(NC(=O)c3ccc(Br)o3)cc2)CC1,5550 (inactive)
14,CC1(C)C(C=C(Cl)Cl)C1C(=O)NC(O)C(=O)c1ccccc1 (centres undefined),3770 (inactive)
15,Cc1nc2nc(SCC(=O)Nc3cccc(F)c3)[nH]c2cc1Br,5340 (inactive)
16,c1ccc(C[C@H]2CNCCN2CCC23CC4CC(CC(C4)C2)C3)cc1,3210 (inactive)
17,O=C(CN1C(=O)NC2(CCCCCC2)C1=O)Nc1ccc([N+](=O)[O-])cc1,3160 (inactive)
18,OCCC#Cc1ccc(N2C(c3ccsc3)=Cc3ccc(F)cc3C2c2c[nH]c3ccccc23)cc1 (centres undefined),4910 (inactive)
19,Cc1nn(Cc2ccc(C(=O)N3N=C(C(F)F)CC3(O)C(F)F)cc2)c(C)c1[N+](=O)[O-] (centres undefined),20600 (active)
20,COc1ccc(OC)c(NC(=O)c2cc(-c3cc(F)ccc3OCC3CCCO3)n[nH]2)c1 (centres undefined),3690 (inactive)
21,C=CCc1cccc2cc(C(=O)Nc3ccc(NC(C)=O)cc3)c(=O)oc12,4060 (inactive)
22,O=c1c2ccccc2nc(-c2ccc(Cl)cc2Cl)n1-c1ccncc1,18700 (active)
23,COc1ccc(C(=O)Nc2cc(S(=O)(=O)N3CCCC3)ccc2Cl)cc1,3660 (inactive)
24,COc1cc(OC)cc(C2=Cc3ccccc3C(CC(=O)c3ccco3)N2c2ccc(-c3cnc(OC)nc3)cc2)c1 (centres undefined),5230 (inactive)

row,Compound,fluorescence intensity
1,COc1ccc(-c2nnn(CC(=O)N(CCO)C(C(=O)NC3CCCC3)c3ccc(F)cc3)n2)cc1 (centres undefined),20700 (active)
2,COc1ccc(C(c2nnnn2C2CCCCC2)N2CCN(c3ccccc3F)CC2)cc1 (centres undefined),2590 (inactive)
3,FC(F)(F)COc1nc(N2CCCCC2)nc(N2CCNCC2)n1,2450 (inactive)
4,O=C(COc1ccc(Cl)cc1Cl)N/N=C/c1ccccn1,5790 (inactive)
5,COc1ccc(NC(=O)CN(Cc2ccccc2)S(C)(=O)=O)cc1OC,2130 (inactive)
6,CSc1ncnc2c1ncn2CCCNCC1CCCCC1,3580 (inactive)
7,Cc1noc(C)c1COc1cccc(C(=O)Nc2cccnc2)c1,4200 (inactive)
8,CC(=O)Nc1ccc(C(=O)CSc2nnc(Cc3ccccc3)o2)cc1,16300 (active)
9,Cc1ccc2c(O)c(Cc3ccccc3)c(=O)[nH]c2n1,3740 (inactive)
10,Cc1noc(C)c1C(=O)NCC1COc2ccccc2O1 (centres undefined),6410 (inactive)
11,COc1ccc(C2CC(c3ccccc3)=NN2C(=O)COC(=O)COc2ccccc2)cc1 (centres undefined),4620 (inactive)
12,O=c1[nH]c(=O)n(CCc2ccc(F)cc2)c(O)c1/C=N/N1CCCCC1,3680 (inactive)
13,COC(=O)c1ccc(Oc2nc(NC(C)C)nc(SC)n2)cc1,2470 (inactive)
14,CC(=O)C1=CCC(c2ccccc2)N(S(=O)(=O)c2ccc(C)cc2)C1 (centres undefined),4360 (inactive)
15,CC(C)NC(=O)N1Cc2cc(C(=O)NCC(F)(F)F)nc(-c3cccc(-c4cc5ccccc5o4)c3)c2[C@@H]1CCO,6410 (inactive)
16,Cn1c(SCC(=O)c2cccs2)nnc1-c1ccco1,8030 (inactive)
17,O=C(COC(=O)c1ncc(Cl)c(Cl)c1Cl)NNC(=O)c1ccccc1,4100 (inactive)
18,Clc1cccc(Cc2c(-c3cccc(Cl)c3)nc3ccc(Cl)cn23)c1,8680 (inactive)
19,C=CCn1c(SCC(=O)NC(=O)Cc2ccccc2)nc2ccccc2c1=O,8750 (inactive)
20,CCOC(=O)C1CCN(c2ncnc3c2c(-c2ccccc2)cn3-c2ccc(C)cc2)CC1,3930 (inactive)
21,Cc1ccc(NC(=O)C(=O)NCc2ccco2)c(C)c1,4600 (inactive)
22,COC(=O)c1ccc(COC(=O)c2c(C)nn(Cc3ccccc3Cl)c2Cl)o1,10900 (inactive)
23,CCCNC(=O)C1(C)CCCN(C(=O)c2oc3ccccc3c2C)C1 (centres undefined),3630 (inactive)
24,O=C(Nc1nc(-c2ccc3c(c2)OCO3)cs1)c1ccncc1,23200 (active)

row,Compound,fluorescence intensity
1,CCOc1ccc(C(=O)Nc2nccs2)cc1[N+](=O)[O-],2430 (inactive)
2,Cc1cc(C(=O)OCC(=O)Nc2ccc(F)c(F)c2)c(C)o1,21600 (active)
3,CCOC(=O)N1CCN(C(=O)c2cn(C)c3ccc(S(=O)(=O)N(CC)CC)cc3c2=O)CC1,2950 (inactive)
4,Cc1cc2c(c(=O)n1Cc1ccco1)C(c1ccccc1)C(C#N)=C(N)O2 (centres undefined),23400 (active)
5,Cc1ccccc1CSc1nnc(-c2cccnc2)n1N,2660 (inactive)
6,COc1ccc(C)c(Cn2c(-c3nonc3N)nc3ccccc32)c1,8560 (inactive)
7,Cc1ccc(-c2cnc(C(O)c3cc(Cl)cc(Cl)c3)[nH]2)cc1 (centres undefined),2960 (inactive)
8,CCn1c(SCC(=O)Nc2sc(C)c(C)c2C#N)nnc1C1CC1,4370 (inactive)
9,Cc1cc(C)c(S(=O)(=O)NN=C2c3ccccc3[C@H]3Cc4csc[n+]4[C@@H]23)c(C)c1,5040 (inactive)
10,CC(C)CNC(=S)NC(=O)c1ccc(Cl)cc1,2350 (inactive)
11,COc1ccccc1NC(=O)CSc1nc2sc(C)c(C)c2c(=O)n1Cc1ccco1,22300 (active)
12,COc1ccc2c(c1)C(C)=CC(C)(C)N2C(=O)CNCc1ccc2c(c1)OCO2,21400 (active)
13,O=c1[nH]c(=O)n(Cc2ccco2)c2c1C(C(F)(F)F)(C(F)(F)F)N=C(c1ccco1)N2,24800 (active)
14,CCN(c1ccccc1)S(=O)(=O)c1cc(C(=O)NCc2ccccn2)ccc1C,6330 (inactive)
15,CC(C)(C)C(=O)N(Cc1ccccc1)c1ccccn1,4430 (inactive)
16,Cn1c(CN2CCOCC2)nc2cc(NC(=O)c3ccc(Cl)cc3)ccc21,4450 (inactive)
17,Cc1ccc([C@H]2N[C@]3(CCCN(CC4CCCCC4)C3=O)[C@H]3C(=O)N(Cc4ccccc4)C(=O)[C@@H]23)cc1,3930 (inactive)
18,OC(c1nc2ccc(F)cc2[nH]1)C(O)c1nc2ccc(F)cc2[nH]1 (centres undefined),3790 (inactive)
19,COc1cccc(N(CC(=O)NC2CCCC2)C(=O)CCCC(=O)Nc2ccccn2)c1,6270 (inactive)
20,Cc1cc(N2C(=O)c3ccc(C(=O)NCc4ccccc4)cc3C2=O)no1,17400 (active)
21,CC(C)CCN1NC2(CCC(C)CC2)NC1=S (centres undefined),3830 (inactive)
22,Cc1ccc(NC(=O)C2CCN(S(=O)(=O)c3ccc4c(c3)NC(=O)CO4)CC2)cc1C,6240 (inactive)
23,COc1ccc(-c2cc(=O)oc3cc(OC(C)C(=O)NCC4CCC(C(=O)O)CC4)ccc23)cc1 (centres undefined),6030 (inactive)
24,C=CCC[C@@H](CCCCC)OC(=O)/C=C/[C@@H](O)[C@H](O)C[C@H](O)CC=C,6190 (inactive)

row,Compound,fluorescence intensity
1,Cc1onc(-c2ccccc2)c1C(=O)N1CCN(S(=O)(=O)c2ccccc2C(F)(F)F)CC1,3570 (inactive)
2,CCc1ccc2ncc(C(=O)c3ccccc3)c(N3CCOCC3)c2c1,6180 (inactive)
3,CCc1nnc(NS(=O)(=O)c2ccc(NC(=S)NC(=O)c3cccs3)cc2)s1,3630 (inactive)
4,Cc1nc2c(OCc3ccc(Cl)cc3Cl)cccn2c1N(C)CC1CC1,3540 (inactive)
5,O=C(C=CC(=O)Nc1ccc(F)cc1F)Nc1ccc(F)cc1F,6040 (inactive)
6,O=C(CN(C(=O)c1nsc(Cl)c1Cl)c1cccc(F)c1)NC1CCCC1,4350 (inactive)
7,COc1cccc(N(CC(=O)N2CCc3ccccc3C2)S(C)(=O)=O)c1,22900 (active)
8,CC(=O)NCC(=O)N1CCC(n2nccc2NC(=O)CCCc2ccccc2)CC1,6400 (inactive)
9,COc1ccc2ccccc2c1CNCc1ccccn1,22000 (active)
10,COc1cccc(NC(=O)CSc2nnc(C3CCCCC3)n2N)c1,7460 (inactive)
11,Cc1c(C(=O)Nc2ccccc2Cl)oc2ccc(S(=O)(=O)N3CCC4(CC3)OCCO4)cc12,22400 (active)
12,Cn1cnc(S(=O)(=O)Nc2ccc3c(c2)OCCO3)c1,3290 (inactive)
13,Cc1sc(NC(=S)NC(=O)c2cccs2)nc1-c1ccc(CC(C)C)cc1,19900 (active)
14,CCN(CC(=O)NCCc1ccccc1)S(=O)(=O)c1ccccc1,5110 (inactive)
15,O=C(NCc1ccccc1Cl)C1CCN(S(=O)(=O)c2cccc3nonc23)CC1,3550 (inactive)
16,Cc1ccc(/C=N/NC(=O)Cn2ccc(C(F)(F)F)n2)o1,2150 (inactive)
17,O=C(CP(=O)(c1ccccc1)c1ccccc1)N1CCOCC1,4810 (inactive)
18,O=C(NC1(C(F)(F)F)NC(=O)N(Cc2cccnc2)C1=O)c1ccccc1Cl (centres undefined),21200 (active)
19,Cn1c(SCC(=O)Nc2nccs2)nnc1-c1cccnc1,4450 (inactive)
20,C/C(=N/NC(=O)CCc1ccccc1)c1ccco1,2010 (inactive)
21,Cc1nc2c(OCc3cccc(Cl)c3)cccn2c1N(C)CC1CC1,3860 (inactive)
22,Clc1ccccc1SCc1nc2ccccc2[nH]1,24700 (active)
